LEDGF integ inh: blocks HIV-1 LEDGF/p75-dependent DNA integration | hit rate 0.64% among 370,000 | TR-FRET IN-LEDGF/p75 DNA integration, Eu/Cy5 | AID 743269 | inhibition, % at 3.7 µM;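 active = inhibition above the screen-wide mean plus 3 SD, cut at about 13% in these data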;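 also: signal is the Cy5 over europium emission ratio at 671 and 618 nm; 0% = plate median of compound wells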
MBD2 inh: blocks human MBD2 binding to methylated DNA; Q9UBB5; TR-FRET, MBD2 binding to methylated oligonucleotide; inhibition, % at 4.4 µM; hit rate 0.31% among 370,000; in the data active = inhibition above about 13%
Target sequence (Q9UBB5 whole entry, looked up): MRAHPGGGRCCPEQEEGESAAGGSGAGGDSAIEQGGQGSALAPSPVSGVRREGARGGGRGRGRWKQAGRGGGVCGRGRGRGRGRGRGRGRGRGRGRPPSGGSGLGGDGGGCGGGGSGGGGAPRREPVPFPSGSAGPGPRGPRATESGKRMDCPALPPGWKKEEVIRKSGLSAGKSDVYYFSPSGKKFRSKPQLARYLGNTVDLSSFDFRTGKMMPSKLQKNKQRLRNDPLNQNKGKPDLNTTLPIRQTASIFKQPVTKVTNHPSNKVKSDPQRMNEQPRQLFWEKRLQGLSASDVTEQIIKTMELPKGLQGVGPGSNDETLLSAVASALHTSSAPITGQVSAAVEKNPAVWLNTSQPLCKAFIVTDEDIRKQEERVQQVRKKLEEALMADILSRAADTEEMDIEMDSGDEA
UHRF1 binding: UHRF1 methyl-DNA binding inhibition | Q96T88 | UHRF1 binding to methylated oligo, TR-FRET | inhibition, % at 4.4 µM | hit rate 0.75% among 370,000; in the data active = inhibition above about 21%;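 also: UHRF1 SRA domain binding a hemimethylated CpG hairpin DNA probe; 0% = median of test compound wells and 100% = reference inhibitor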
Casp6 inh: inhibitors of human caspase-6. AID 686996. purified caspase-6, Z-VEID-R110 cleavage fluorescence. hit rate 0.53% among 350,000. inhibition, % at 12.5 µM;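 active = mean inhibition across replicates at least about 35%, with every replicate also reaching that limit, limit read from the data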;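 also: 0% = median of neutral control wells and 100% = no fluorescence left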
Target sequence (P55212 24-179 limits assumed): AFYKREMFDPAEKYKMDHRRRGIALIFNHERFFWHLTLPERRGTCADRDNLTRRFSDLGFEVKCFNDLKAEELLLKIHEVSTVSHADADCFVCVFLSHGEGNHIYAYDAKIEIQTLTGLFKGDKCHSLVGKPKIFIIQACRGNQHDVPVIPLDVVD
Target sequence (P55212 194-293 limits assumed): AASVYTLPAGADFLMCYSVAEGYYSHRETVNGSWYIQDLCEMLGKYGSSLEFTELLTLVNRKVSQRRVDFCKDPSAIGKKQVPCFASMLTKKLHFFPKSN
* marks the source's active call; other numbers are inactive results; x = not tested or not shown. This is a sample that favours compounds with a hit; in the whole collection about 1.4% have one here.

SMILES | LEDGF integ inh | MBD2 inh | UHRF1 binding | Casp6 inh
Cc1c(C(=O)N2CCCCC2)c(S(=O)(=O)N2c3ccccc3CC2C)c(C)n1C (configuration not stated) | 3.3 | 2.4 | 22.7* | -1.5
CCN(CC)C1CCN(Cc2c(C(=O)N3CCCCCCC3)nc3ccc(Cl)cn23)C1 (configuration not stated) | -2.8 | -3.5 | -0.8 | 64.3*
COc1ccc(S(=O)(=O)N2CCOC23CCN(S(=O)(=O)c2ccc(F)cc2)CC3)cc1 | 1.1 | 3.1 | -0.1 | -1.8
O=C(O)c1cc(N/N=C/c2ccc(N3CCOCC3)s2)ccc1Cl | 68.2* | 43.3* | 93.2* | 17.7
CCOC(=O)C1C(c2cccc(F)c2)NC(=S)NC1(O)C(F)(F)F (configuration not stated) | -0.4 | 0.6 | 28.9* | x
O=C(NN1C(=O)C2CC=C(Cl)CC2C1=O)c1ccncc1 (configuration not stated) | 4.2 | -1.1 | 6.3 | 46.8*
CO/N=C\C(=N\Nc1ccc(OC)cc1)C(=O)c1ccccc1 | -0.4 | -5.6 | 37.8* | x
C[C@@H]1CN([C@@H](C)CO)C(=O)Cc2cc(NC(=O)Nc3ccc(F)cc3)ccc2O[C@H]1CN(C)S(=O)(=O)c1ccccc1 | x | x | x | 1.7
Cc1ccc(NC(=O)CCC(=O)NNC(=O)COc2ccccc2)c(C)c1 | 1.4 | 2.2 | 0.1 | 41.0*
Nc1ccc2cn[nH]c2c1 | 1.4 | -3.5 | -4.6 | 44.0*
C[C@H](CO)N1C[C@H](C)[C@@H](CN(C)C(=O)Cc2ccccn2)Oc2ncc(C#CC3CCCCC3)cc2C1=O | x | x | x | -0.2
Cc1ccc(/C(N)=N/OC(=O)Cc2cccc3ccccc23)cc1 | 0.2 | 6.5 | 23.5* | -0.4
Fc1cccc(Cc2c(C3CCCCC3)nc3c4ccccc4ccn23)c1 | -4.7 | 10.9 | 24.9* | -0.9
CCC(C)NS(=O)(=O)c1ccc(OCC(=O)NCc2ccco2)cc1 (configuration not stated) | 1.6 | -1.4 | 24.9* | x
C[C@H]1CN([C@@H](C)CO)C(=O)c2cc(NC(=O)c3ccncc3)ccc2O[C@@H]1CN(C)Cc1ccc(-c2ccccc2)cc1 | x | x | x | -0.3
O=C1Nc2ccc(C(=O)O)c(O)c2C1=O | 5.3 | -10.2 | -0.2 | 39.5*
O=[n+]1cc(-c2ccccc2)n([O-])c2c1CCC2 | 0.1 | 4.6 | 20.9* | x
Cc1ccc(S(=O)(=O)N(C)C[C@@H]2Oc3ncc(-c4ccncc4)cc3C(=O)N([C@@H](C)CO)C[C@@H]2C)cc1 | x | x | x | 0.7
O=C(O)c1ccc(N2C(=O)/C(=C/C=C/c3ccccc3)SC2=S)cc1 | -0.1 | 7.6 | 16.8 | 1.3
Cn1c(=O)c2c(ncn2CC(=O)OCC(=O)Nc2ccccc2)n(C)c1=O | 3.0 | 1.5 | 0.1 | -6.1
Cc1[nH]n(-c2ccccc2)c(=O)c1C(C[N+](=O)[O-])c1ccc(Br)cc1 (configuration not stated) | -1.4 | -1.9 | -5.2 | x
O=C(Nc1ccc(F)c(Cl)c1)c1cc(C2CCCN(S(=O)(=O)c3cccc4cccnc34)C2)on1 (configuration not stated) | 3.7 | -6.2 | -1.0 | 36.4*
COC(=O)[C@H]1[C@H](CO)[C@H]2Cn3c(cccc3=O)[C@H]2N1CC1CCOCC1 | x | x | x | 70.0*
COc1cc2c(C(F)(F)F)c(-c3ccc(C#N)cc3)oc(=O)c2cc1OC | -2.6 | -5.6 | -1.0 | x
CC(=O)Nc1ccc2oc(-c3ccccc3)nc2c1 | -2.9 | 2.0 | 23.3* | 1.3
SMILES | LEDGF integ inh | MBD2 inh | UHRF1 binding | Casp6 inh
C[C@@H]1CN([C@@H](C)CO)C(=O)c2cc(NC(=O)Nc3ccc(C(F)(F)F)cc3)ccc2O[C@H]1CN(C)S(=O)(=O)c1ccc(Cl)cc1 | x | x | x | 0.6
Cc1ccc(C)c(C(C)NC(=O)c2ccccc2Br)c1 (configuration not stated) | -3.1 | 0.0 | 21.6* | -2.1
COc1ccccc1COCC(O)CN(Cc1ccco1)Cc1ccccc1O (configuration not stated) | -0.9 | 0.7 | 25.3* | x
Cc1nc2ccccc2n1S(=O)(=O)c1ccc(S(=O)(=O)N2CCCCCC2)cc1 | 0.6 | 1.2 | 1.4 | x
Cc1c(C(=O)Nc2ccc(F)c(F)c2)oc2ccc(S(=O)(=O)N3CCCCC3)cc12 | -3.4 | 4.2 | 23.3* | 0.3
CC(C)C#Cc1ccc2c(c1)O[C@@H](CN(C)CC1CCOCC1)[C@@H](C)CN([C@@H](C)CO)S2(=O)=O | x | x | x | -5.0
CC(C)CNC(=O)C1(C)CCCN1C(=O)Cc1cccc2ccccc12 (configuration not stated) | 1.6 | -0.9 | 0.0 | 54.2*
CN(C)C(=O)c1cn(-c2ccccc2)nc1-c1cccs1 | 17.3* | -0.2 | 0.6 | x
O=c1c2ccccc2nc2n1C(CSCc1ccc(Cl)cc1Cl)CS2 (configuration not stated) | 1.7 | 8.1 | 22.3* | x
CC(C)N=c1scc(-c2ccco2)n1/N=C/c1ccc(O)c(O)c1 | -4.2 | -2.0 | 1.3 | x
O=[n+]1cc(-c2ccc(Cl)cc2)n([O-])c2c1CCC2 | -2.1 | -6.2 | -1.5 | 3.6
COc1cccc(CN(C)C[C@@H]2OCc3ccccc3-c3c(n(C)c4ccccc34)C(=O)N([C@H](C)CO)C[C@H]2C)c1 | x | x | x | -0.4
NC(=O)N/N=C/c1ccc(N2CCOCC2)s1 | -2.5 | -1.0 | -6.9 | 2.5
CCOC(=O)N1CCC(N2C(=O)c3ccccc3C2Nc2ccc3c(C)cc(=O)oc3c2)CC1 (configuration not stated) | -0.7 | 0.9 | 33.3* | 2.2
C[C@@H]1CCCCO[C@@H](CN(C)C(=O)C2CCCCC2)[C@@H](C)CN([C@@H](C)CO)C(=O)c2cc(NC(=O)Cc3ccccc3)ccc2O1 | x | x | x | 2.5
COC(=O)C[C@H]1CC[C@H]2[C@@H](COc3ccc(NC(=O)C4CCOCC4)cc3C(=O)N2C)O1 | x | x | x | -2.5
COc1ccc(S(=O)(=O)N[C@@H]2CC[C@@H](CCNC(=O)CN3CCOCC3)O[C@H]2CO)cc1 | x | x | x | -3.5
O=C(CCN1CCCCC1)NCC[C@H]1CC[C@@H](NC(=O)C2CC2)[C@@H](CO)O1 | x | x | x | -4.9
Cc1ccc(C(=O)NCC(=O)O)o1 | 52.1* | 1.2 | 0.3 | 0.1
COc1ccc(S(N)(=O)=O)cc1C(=O)N1CCCC1 | 5.6 | 3.1 | -4.0 | x
O=C(COC(=O)c1ccc(S(=O)(=O)NCc2ccco2)cc1)Nc1ccc(Cl)cn1 | -0.4 | 4.7 | 8.4 | 46.1*
COCCN(C(=O)CN1CCc2ccccc21)c1c(N)n(Cc2ccccc2)c(=O)[nH]c1=O | -1.9 | -0.4 | 41.2* | 5.4
C[C@@H]1CCCCO[C@@H](CN(C)C(=O)Nc2ccccc2)[C@H](C)CN([C@H](C)CO)C(=O)c2cc(NC(=O)c3ccccc3)ccc2O1 | x | x | x | 0.1
CCn1cnc2cc(NCc3ccc(OC)cc3)ccc21 | -5.9 | 3.1 | -0.4 | x
O=C(O)c1cccc(N2C(=O)C3CC=CCC3C2=O)c1 (configuration not stated) | -0.3 | 3.5 | 3.6 | x
SMILES | LEDGF integ inh | MBD2 inh | UHRF1 binding | Casp6 inh
O=C(C[C@H]1C(=O)N(C2CCCCC2)C[C@@H]1c1ccccc1)Nc1ccc(Br)cc1 | 10.5 | 11.9 | 21.6* | 2.3
CN1C(=O)c2cc(NC(=O)C3CC3)ccc2OC[C@H]2O[C@@H](CC(=O)O)CC[C@@H]21 | x | x | x | 37.1*
C=CCN1C(=O)/C(=C/c2ccc(OCC(=O)O)cc2)S/C1=N/c1nccs1 | 2.2 | -6.2 | -1.3 | 38.2*
O=C(COc1ccc2ccccc2c1)N1CCN(C(=O)c2ccco2)CC1 | 0.1 | -0.6 | 0.3 | -1.1
COCCNCC(O)CON=C1c2ccccc2-c2ccccc21 (configuration not stated) | 2.7 | -0.8 | -9.1 | -1.7
COc1ccc(C[C@](C)(N)C(=O)O)cc1OC | -3.5 | 0.3 | 1.2 | -0.8
O=C(N[C@@H]1CC[C@H](CCNS(=O)(=O)c2ccc(F)cc2)O[C@H]1CO)C1CCCC1 | x | x | x | 0.2
O=C(C[C@H]1C[C@H]2c3cc(NC(=O)CC4CC4)ccc3O[C@H]2[C@H](CO)O1)NCc1ccc2c(c1)OCO2 | x | x | x | 0.6

Screening data as filed in PubChem BioAssay.
